Only some compounds are listed: those with a hit (about 27% of all), similar ones and a draw of the others.
CYP2C9 activ – human CYP2C9 activators, primary screen, biochemical, luminescence. Cytochrome P450 2C9 (Homo sapiens), P11712. recombinant CYP2C9, luciferin-H conversion; active compounds read high; factor 1 = untreated enzyme, 0 = blocked. activation factor at 5 µM. 1.4% of 96,000 active;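 active means activation factor of 2 or more for CYP2C9 at a 5 µM dose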;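 further: 0 = sulfaphenazole-blocked wells and 1 = vehicle-only wells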
Target sequence (P11712 whole entry, looked up): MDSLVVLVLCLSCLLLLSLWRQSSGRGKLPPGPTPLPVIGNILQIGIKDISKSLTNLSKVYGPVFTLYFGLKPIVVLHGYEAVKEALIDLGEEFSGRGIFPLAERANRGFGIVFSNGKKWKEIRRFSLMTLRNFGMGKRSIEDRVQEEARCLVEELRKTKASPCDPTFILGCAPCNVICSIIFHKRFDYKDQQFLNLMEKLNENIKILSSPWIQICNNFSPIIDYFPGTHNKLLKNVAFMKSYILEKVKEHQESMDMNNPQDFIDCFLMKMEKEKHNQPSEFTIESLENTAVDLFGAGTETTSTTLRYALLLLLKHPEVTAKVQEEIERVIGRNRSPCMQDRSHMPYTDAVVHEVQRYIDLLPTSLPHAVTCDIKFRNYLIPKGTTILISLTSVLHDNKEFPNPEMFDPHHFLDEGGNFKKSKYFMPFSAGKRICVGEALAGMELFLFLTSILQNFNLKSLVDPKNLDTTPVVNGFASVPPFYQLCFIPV
CYP2C19 activ – human CYP2C19 activators, primary screen, biochemical, luminescence. activation factor at 5 µM. 96,000 tested, under 10 active. AID 1025, 2008. recombinant CYP2C19, luciferin-H EGE luminescence; active compounds read high; 0 = fully inhibited enzyme, 1 = untreated enzyme;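 active means activation factor of at least 2 at 5 µM in the primary screen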;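 further: 0 = wells with 2.5 mM tranylcypromine and 1 = vehicle-only wells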
Cav3 T inh – Cav3.2 calcium influx blockers – cell-based, Fluo-4 calcium fluorescence, FDSS, MLSMR library, primary screen | B-score at 10 µM | AID 449739, 2010 | 4% of 100,000 active | Voltage-dependent T-type calcium channel subunit alpha-1H (Homo sapiens), O95180 | Cav3.2-expressing cells; active compounds read low;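 active means single-dose well whose peak fluorescence ratio is a statistical outlier from its plate by either plate-standardised score or position-corrected B-score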
CYP2C9 inhib – blockers of cytochrome P450 2C9 activity – biochemical, luminescence, ADME assay, primary screen; CYP2C9 Supersomes, luciferin-H conversion; AID 777, 2007; 20% of 96,000 active; inhibition, % at 5 µM;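 active means blocking of liver enzyme CYP2C9 beyond about 50% at 5 µM, limit read from the data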
CYP2C19 inh – blockers of cytochrome P450 2C19 activity – biochemical, luminescence, ADME assay, primary screen. P33261. CYP2C19 Supersomes, luciferin-H EGE luminescence, 30 min. inhibition, % at 5 µM. 21% of 96,000 active. AID 778, 2007;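 active means CYP2C19 inhibition above a set limit at 5 µM in the primary screen, cut at about 50% in these data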;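 further: plate controls were negative control wells for no effect and 2.5 mM tranylcypromine positive control for full effect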
* hit, by the source's call; nt = no result given.

SMILES	CYP2C9 activ	CYP2C19 activ	Cav3 T inh	CYP2C9 inhib	CYP2C19 inh
CC(=O)Nc1ccc(S(=O)(=O)N(c2cccnc2)S(=O)(=O)c2ccc(NC(C)=O)cc2)cc1	nt	nt	0.27	nt	nt
CCOC(=O)Nc1ccc(S(=O)(=O)NCc2ccccc2)cc1	0.9	0.8	2.1	7	19
COC(=O)C1=C(C(=O)OC)[C@@H]2N(Cc3ccccc3)c3ccccc3[C@@]23C[C@@H](C(=O)OC)N(C(=O)NC(C)(C)C)C3=N1	nt	nt	-2.4	nt	nt
Cc1ccccc1NS(=O)(=O)c1cc(C(=O)N2CCCC2)ccc1C	0.6	0.8	1.6	35	20
CC(/C=C/c1ccccc1)=N\NC(=O)c1ccncc1	0.5	0.6	0.87	49	40
CCOC(=O)c1cc(-c2ccccc2)n(CC(=O)O)c1C	0.3	0.9	-0.11	72*	5
NC(=O)COc1cccc2cccnc12	0.9	0.8	1.2	6	21
COc1ccc(CCN(C)Cc2ccc(OCc3ccccc3)c(OC)c2)cc1OC	0.9	1.1	-0.54	8	-12
CCN(CC)C(=O)CSc1nnc2sc3ccccc3n12	1.8	0.2	-0.12	-84	77*
COC(=O)c1cc(COc2ccc3oc(C)c(C(=O)OC(C)C)c3c2)c(C)o1	0.2	0.1	-0.25	84*	88*
Cc1ccc(NC(=O)C2CCN(S(=O)(=O)c3c(C)[nH]c(=O)[nH]c3=O)CC2)cc1	1	1	0.35	5	-2
COCc1cc(C)nc2sc(C(=O)OC(C)C)c(N)c12	0.3	0.2	-0.98	72*	85*
CN1CCC2(CC1)C1CN(C)CC=C1C(C#N)=C(N)C2(C#N)C#N (stereo unspecified)	1	1	nt	3	1
O=C(NCC(=O)N(Cc1ccccc1)C(C(=O)NCC1CCCO1)c1ccccc1)c1cccs1 (stereo unspecified)	0.8	0.9	0.0075	16	6
c1ccc2c(c1)oc1c(Nc3ccc(CN4CCOCC4)cc3)ncnc12	0.8	0.4	0.34	17	60*
Cc1ccc(C2C(C#N)=C(N)N(c3ncn[nH]3)C3=C2C(=O)CC(C)(C)C3)cc1 (stereo unspecified)	0.4	0.7	0.4	65*	28
Cc1ccc(S(=O)(=O)N2CCN(C(=O)CSc3nc4ccccc4o3)C2)cc1	0.6	0.1	nt	44	88*
COc1ccccc1N1CCN(C(=O)c2ccoc2C)CC1	0.8	0.3	0.1	16	74*
O=C(Nc1ccccc1)c1ccccc1OCC(O)CN1C(=O)c2ccccc2S1(=O)=O (stereo unspecified)	0.2	0.4	-0.53	76*	63*
Cc1ccnc(-n2c(CCN3C(=O)c4ccccc4C3=O)nc3ccccc3c2=O)c1	0.3	0.4	0.16	69*	60*
CCCCOC(=O)CSc1nc2c(cc1C#N)C(=O)CC(C)(C)C2	0.4	0.5	-1.6	64*	49
COc1ccc2c(c1)C(=O)N(c1ccc(C)cc1)C(=O)C2	1.1	0.9	-0.32	-13	5
Cn1c(=O)c(-c2ccccc2)nn2c3ccccc3nc12	0.3	0.4	1.5	74*	62*
O=C(Nc1ccccc1C(=O)O)c1ccc(Cl)c(S(=O)(=O)N2CCOCC2)c1	0.2	1.1	1.3	75*	-10
C=C(C)CSc1nc2ncc(Cl)cc2[nH]1	0.6	1	0.8	38	4
SMILES	CYP2C9 activ	CYP2C19 activ	Cav3 T inh	CYP2C9 inhib	CYP2C19 inh
Cc1nc2c(C(=O)NCc3ccc(F)cc3)c[nH]n2c(=O)c1Cl	0.4	1.1	0.3	63*	-6
COc1ccc(Cl)cc1NC(=O)c1cnc2sccn2c1=O	2.1*	1	0.8	-112	2
Cc1ccc2[nH]c3c(N4CCCCCC4)ncnc3c2c1	0.6	0.6	nt	36	39
COC(=O)CCC(=O)c1oc2ccccc2c1NC(=O)CCCN1C(=O)c2ccccc2C1=O	0.5	0.9	1.1	48	12
C=CCn1c(SCc2nc3ccccc3c(=O)[nH]2)nc2ccccc2c1=O	0.2	0.7	-0.15	83*	33
Cc1ccc(N2C(=O)c3ccc(C(=O)N4CCN(c5cccc(C)c5C)CC4)cc3C2=O)cc1	nt	nt	-2.9	nt	nt
CCOC(=O)C1CCN(S(=O)(=O)c2c(C)n[nH]c2C)CC1	0.1	0.1	0.42	90*	88*
COc1nc(N)c(S(=O)(=O)c2ccccc2C)cc1C#N	1.9	0.2	-3.9*	-86	78*
Cc1cccc(N(CC(=O)NCCC2=CCCCC2)S(C)(=O)=O)c1C	0	0.4	-1.5	95*	56*
CCCn1cnc2c(c1=O)c1nc3ccccc3nc1n2Cc1ccccc1OC	0.9	0.9	0.49	13	9
COc1ccc(C2=NOC(C(=O)N3CCCCCC3)C2)cc1OC (stereo unspecified)	1.1	1	0.62	-5	-1
COC(=O)CC(NS(=O)(=O)c1cccs1)c1ccccc1Cl (stereo unspecified)	0.5	0.1	1	48	94*
CCn1cc(S(=O)(=O)CC(=O)Nc2ccc3c(c2)OCO3)c2ccccc21	nt	nt	-0.33	nt	nt
O=S(=O)(Nc1ncn[nH]1)c1ccc(Cl)cc1	1	0.2	nt	1	83*
CCSC1=C(C#N)C2(CCCC2)C(C#N)=C(N)N1	0	0	0.78	95*	95*
Cc1ccccc1OCC(=O)N(Cc1ccc(N(C)C)cc1)C1CCS(=O)(=O)C1 (stereo unspecified)	0.9	0.8	0.29	13	22
Cc1ccc(C)c(N(CC(=O)NC2CCCC2)C(=O)c2oc(C(C)(C)C)cc2C)c1	0.7	0.7	-4.8*	26	26
CN1/C(=C\C=Nc2ccc3ccccc3c2)C(C)(C)c2ccccc21	1	0.7	-9.4*	1	30
Cn1c(SCC(=O)c2ccc(F)cc2)nc2cccnc21	1.1	0.2	0.031	-15	85*
CC1Cc2nc(SCC(=O)NCCc3ccccc3)n(C)c(=O)c2S1 (stereo unspecified)	nt	nt	0.066	nt	nt
Cc1cccc(N2CCN(CCNC(=O)c3cc4c(s3)CS(=O)(=O)C4)CC2)c1C	0.5	0.5	-0.04	53*	48
COc1ccc(Cc2nc(-c3ccc(Br)cc3)no2)cc1	0.8	0.9	-0.48	20	9
COc1cccc(C(C(=O)NC(C)(C)C)N(C(=O)CCC(=O)Nc2cc(C)on2)C2CC2)c1OC (stereo unspecified)	1	1	-1.2	1	-5
